# Sampled rows, rich in hits. Any-hit rate of the full collection: about 4.3%.
# CHOP inh = inhibitors of CHOP induction in ER stress response | 3.8% of 220,000 active | inhibition, % at 10 µM | CHO-K1 CHOP-promoter luciferase, tunicamycin-induced, 15-18 h;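 active means compounds that reduced the stress-induced luciferase reporter signal by more than about 70% of percent inhibition, limit read from the data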;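 further: 0% = tunicamycin plus vehicle and 100% = wells without tunicamycin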
# Peg3 prom inh = Peg3 promoter activity inhibition; AID 588405; HeLa PEG-Prom luciferase reporter, luminescence, overnight; inhibition, % at 20 µM; 1.7% of 360,000 active;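 active means inhibition of at least 50% at 20 µM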
# KKLEB tox = reduces viability of KKLEB cystic fibrosis airway cells; activity change (cytotoxicity), % at 5 µM; AID 602141; 0.36% of 360,000 active; KKLEB CF airway cells viability, ATPlite luminescence, overnight; active compounds read low; cells stimulated with P. aeruginosa culture filtrate;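 active means corrected activity change at or below -50% at 5 µM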
# MITF TRPM1 inh = inhibitors of MITF-driven TRPM1 promoter in melanoma cells; 0.83% of 330,000 active; inhibition, % at 12.5 µM; SK-MEL-5 TRPM1 promoter luciferase, 24 h;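 active means mean inhibition across replicates of 60% or more, whatever share of single replicates reaches that level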
# CF NFkB inh = cystic fibrosis NF-kB activation inhibition; KKLEB NF-kB-GFP reporter, PAF-induced, GFP fluorescence overnight; inhibition, % at 5 µM; 0.86% of 360,000 active;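 active means at least 50% inhibition at 5 µM, scaled per plate between neutral and stimulator controls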;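 further: PAF is a Pseudomonas aeruginosa culture filtrate used as stimulus; plate controls were PAF-stimulated DMSO wells for no effect and unstimulated DMSO wells for full effect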
# HIF-2a block = blocks HIF-2a reporter activity; 786-0 RCC cells HIF-2a reporter, luciferase luminescence, overnight; inhibition, % at 18.8 µM; 0.72% of 360,000 active; AID 624352;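 active means inhibition of the luminescence signal of 40% or more relative to plate controls, in a single-dose primary screen at 18.75 µM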
# Active calls of the source: *; · = no result given.
SMILES,CHOP inh,Peg3 prom inh,KKLEB tox,MITF TRPM1 inh,CF NFkB inh,HIF-2a block
CCN1CCN(Cc2ccc(NC(=O)c3ccc(C)c(NC(=O)c4ccnnc4)c3)cc2C(F)(F)F)CC1,1,6,-19,-9,46,21
COc1ccc(-c2cc(C(=O)Nc3c(C)nn(Cc4ccc(Cl)cc4)c3C)no2)cc1,81*,14,17,17,2,-6
COc1ccccc1N1CCN(c2ncc(C(=O)N3CCN(c4cccc(Cl)c4)CC3)c3ccccc23)CC1,86*,31,-14,41,2,9
COc1ccc(/C=c2\s/c(=C/C(=O)c3ccc(C)cc3)[nH]c2=O)cc1OC,100*,-20,-8,-2,-13,-22
CC1=NNC(=O)/C1=C\c1cn(-c2ccccc2)nc1-c1ccccc1,108*,104*,-42,95*,94*,95*
Cc1cnc(-c2nc3ccccc3n2C(C(=O)NC(C)(C)C)c2ccncc2)cn1 (configuration not stated),·,·,·,·,·,-162
CC(Nc1ccc(Br)cn1)c1cc(Cl)ccc1O (configuration not stated),77*,6,4,-2,3,5
Fc1ccccc1Nc1nc2c(s1)CCc1ccccc1-2,71*,·,·,·,·,·
COc1ccccc1-c1cc(C(F)(F)F)nc(N2CCCCC2)n1,61,3,-5,2,6,5
O=C(NCC1CCCO1)c1cc2ccccc2o1 (configuration not stated),·,-66,-12,-40,29,-106
N=c1ccn2c(n1)OC1[C@@H](O)[C@@H](CO)O[C@H]12 (some centres not stated),16,·,·,·,·,·
C=CCc1cccc2cc(C(=O)Nc3ccc(S(=O)(=O)Nc4nnc(CC)s4)cc3)c(=O)oc12,72*,16,-9,-4,4,18
Cc1cc(C)n2c(NC3CCCCC3)c(CC(C)C)nc2n1,·,·,·,·,·,-6
O=C(Nc1ccccn1)c1ccc([N+](=O)[O-])o1,-31,-6,-4,-3,31,-12
COc1cc(/C=N/NC(=O)c2ccc(COc3cc(C)ccc3C(C)C)cc2)cc(OC)c1O,3,-70,2,22,-4,69*
CC(C)N1CCC1(C)C(=O)Nc1cc(-c2ccccc2)nn1C (configuration not stated),·,-23,10,·,-6,-25
O=C(CCc1ccccc1)N/N=C/c1cc(Br)ccc1O,76*,43,-8,28,0,8
CC(=O)N1c2ccccc2C(C)CC12CCCCC2 (configuration not stated),85*,6,4,9,8,9
O=C(COc1ccc(C(=O)Nc2ccc(Cl)cc2)cc1)NCc1ccccc1,77*,3,-30,-1,10,-21
CC(C)CC1NC(=O)N(CC(=O)Nc2ccccc2-c2ccccc2)C1=O (configuration not stated),50,8,-2,9,-22,9
O=C(Nc1nnc(SCc2ccc(F)cc2)s1)c1ccc2ncsc2c1,73*,-192,6,-6,5,-136
O=C(CSc1nc2ccccc2o1)NCc1ccc2c(c1)OCO2,79*,-194,8,·,6,-234
O=C(Nc1ccc(N2CCOCC2)cc1)c1csc([C@@H]2C[C@H](O)[C@@H](CO)O2)n1,·,-34,17,·,-10,-78
O=C(O)COc1ccc2occ(C(=O)c3ccccc3)c2c1,5,7,0,-16,6,7
CC(NC(=O)CSc1ncn[nH]1)c1ccc(Cl)cc1Cl (configuration not stated),·,12,1,9,17,4
SMILES,CHOP inh,Peg3 prom inh,KKLEB tox,MITF TRPM1 inh,CF NFkB inh,HIF-2a block
CN(C)CCC(=O)N1C/C(=C/c2ccccc2)C(=O)/C(=C\c2ccccc2)C1,·,109*,-71*,101*,95*,92*
c1ccc(Oc2nc3ccccc3n3cccc23)cc1,70*,0,10,1,-25,-5
O=C(/C=C/c1ccc(O)cc1)c1ccc(NC2=C(N3CCCCC3)C(=O)c3ccccc3C2=O)cc1,44,-46,-15,26,55*,-62
O=C(COC(=O)Cc1ccc(Cl)cc1)Nc1ccc2[nH]c(=O)[nH]c2c1,·,12,0,6,6,7
COc1ccc(NS(=O)(=O)c2cc(NC(=O)/C=C/c3cccs3)ccc2N2CCOCC2)cc1,24,50*,-9,7,-19,16
CCOC(=O)[C@@H]1[C@H]2COc3cc(OC)ccc3[C@@H]2N2C(=O)N(c3ccccc3)C(=O)[C@]12C,·,13,-4,6,12,7
COCCn1nnnc1C(c1ccc(OC)c(OC)c1)N1CCN(C(=O)c2ccco2)CC1 (configuration not stated),·,4,12,-1,-6,9
COc1cccc(N2CCN(CC(=O)Nc3ccc(S(=O)(=O)N4CCCCCC4)cc3)CC2)c1,·,3,-31,8,14,10
COc1cc(OC)cc(C(=O)OCC(=O)NC2CCCCCCC2)c1,·,12,-4,·,-13,18
NC(CCc1ccccc1)c1csc(NC(=O)NCC2CCCCC2)n1 (configuration not stated),·,98*,-11,·,8,-55
COc1ccc(O)c(C(=O)CC(=O)c2cccnc2)c1,·,-216,-4,-60,-37,-164
COc1cc(CNC[C@H]2O[C@@H](n3ccc(N)nc3=O)[C@H](O)[C@@H]2O)ccc1OCc1cccc(Cl)c1,·,-8,14,·,-36,-22
CC(=O)Nc1ccc(CN(C)c2c(C)nc3ccc(C(=O)NCCCn4ccnc4)cn23)cc1,·,-11,3,·,-2,-7
COc1ccccc1/C=C1\SC(=S)N(CCC(=O)NNC(=O)c2ccccc2OC)C1=O,·,9,0,25,-10,44*
CCc1nc2ccc(C(=O)NCCc3c[nH]c4ccccc34)cn2c1N(C)Cc1ccc(N(C)C)cc1,·,21,-7,·,10,13
CC1c2ccsc2CCN1S(=O)(=O)c1cccs1 (configuration not stated),-6,21,4,-7,2,17
CCCOc1ccc(C(=O)N/N=C/c2c[nH]c3ccc(Br)cc23)cc1,·,51*,2,9,2,14
CC(C)c1nc(SCc2c(F)cccc2Cl)c2c(=O)n(C)c(=O)n(C)c2n1,64,63*,8,-15,3,6
Cc1noc2ncnc(Oc3cc(Cl)ccc3Cl)c12,-78,94*,-7,8,-27,14
COc1ccc(-c2nn(-c3ccccc3)cc2/C=C/C(=O)N2CCOCC2)cc1OC,14,13,3,-4,-1,7
